From PubChem BioAssay (Tox21) come the findings set out here.

Molecules are shown by their SMILES. Records with an inconclusive call do not appear. Entries that show only a call come without a potency. The source made the active and inactive calls. Calls come from the whole dose curve; as a rule, active = well fitted cell-killing curve with a large enough effect in the repeat runs; inconclusive = weak or mixed curves, or effect the other way; inactive = flat fitted curve, though single readings scatter.
Potency is the fitted concentration of half-maximal effect.

A short description of the assay: qHTS assay to identify small molecule agonists of the constitutive androstane receptor (CAR) signaling pathway - cell viability counter screen (AID 1224836). Note: nearly all actives have a fitted effect of over 45% in size. The settings on record: HepG2-CYP2B6-hCAR viability, CellTiter-Fluor, 23 h, PK11195 added to every well; series mostly up to 92.4 µM. The gist of the method:
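Cells were seeded and incubated 4 hrs. Compounds were added across 15 concentrations together with PK11195 at 0.75 uM final. Plates were incubated 23 hrs at 37 C. CellTiter-Fluor was added and fluorescence measured.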
Take `CCOC(=O)c1ccc(NC(=O)CN2CCCCC2)cc1`: the Potency entry is “inactive”. Take `C[C@@H]1[C@H](O)[C@@H](C)/C=C/C=C\C=C\C=C\C=C\C=C\C=C\[C@H](O[C@@H]2O[C@H](C)[C@@H](O)[C@H](N)[C@@H]2O)C[C@@H]2O[C@](O)(C[C@@H](O)C[C@@H](O)[C@H](O)CC[C@@H](O)C[C@@H](O)CC(=O)O[C@H]1C)C[C@H](O)[C@H]2C(=O)O` (stereo in doubt): the Potency entry was “inactive”. On to `CCOc1ncc(F)c(=O)[nH]1`, for which the Potency result was “inactive”. `CC1CCC(C(C)CS)CC1S` (centres undefined): the Potency entry is “inactive”.

With `O=CNNC=O`, the Potency entry is “inactive”. The same measure for `CC[C@H]1OC(=O)[C@H](C)[C@@H](O[C@H]2C[C@@](C)(OC)[C@@H](O)[C@H](C)O2)[C@H](C)[C@@H](O[C@@H]2O[C@H](C)C[C@H](N(C)C)[C@H]2O)[C@](C)(O)C[C@@H](C)/C(=N\OCOCCOC)[C@H](C)[C@@H](O)[C@]1(C)O`: 25.5 µM (active); for `CCN(CC)c1ccc(C(=C2C=CC(=[N+](CC)CC)C=C2)c2ccc(S(=O)(=O)O)cc2S(=O)(=O)[O-])cc1`: 24.3 µM (active); for `O=C(/C=C/c1ccc([N+](=O)[O-])cc1)c1ccccc1`: 61.3 µM (active). For `Nc1nc(-c2ccc([N+](=O)[O-])cc2)cs1`, the Potency entry was “inactive”. The same measure for `Cc1oc(=O)oc1COC(=O)[C@@H]1N2C(=O)[C@@H](NC(=O)[C@H](N)c3ccccc3)[C@H]2SC1(C)C`: “inactive”; for `CC(C)(C)S`: “inactive”. In the case of `C1=CCC2CC=CC2C1` (centres undefined) it was “inactive”.

Turning to `COc1cc(OC)c2ccc(=O)oc2c1`, the Potency entry was “inactive”. With `CC(C)C1CCC(C(=O)N[C@H](Cc2ccccc2)C(=O)O)CC1` (some centres undefined), the Potency result was “inactive”.

As for `CCCCCCOC(=O)CCCCC`, the Potency result is “inactive”.

For the compound `C[C@@H]1C[C@H]2[C@@H]3CCC4=CC(=O)C=C[C@]4(C)[C@@]3(F)[C@@H](O)C[C@]2(C)[C@@]1(O)C(=O)COP(=O)(O)O`, the Potency entry is “inactive”.

On to `CO[C@@H]1[C@@H](OC)[C@H](C)[C@@](O)(CC(=O)O)O[C@H]1[C@H](C)[C@H]1O[C@@]2(CC[C@@](C)([C@H]3CC[C@@](C)([C@@H]4O[C@@H]([C@H]5O[C@](C)(O)[C@H](C)C[C@@H]5C)C[C@@H]4OC4C[C@H](OC)[C@@H](OC)[C@H](C)O4)O3)O2)C[C@H](O)[C@H]1C` (some centres undefined), for which the Potency is 5.31 µM (active). For `CCCCCCCCCCCCCCCC(=O)OCC`, the Potency entry is “inactive”. Take `CC(C)COC(=O)c1ccc(O)cc1`: the Potency entry is “inactive”. In the case of `COc1ccc(C(=O)NCc2ccc(OCCN(C)C)cc2)cc1OC`, the Potency result is “inactive”. `CC(=O)NNC(C)=O`: the Potency result is “inactive”.

With `CCC(CO)(CO)CO`, the Potency result was “inactive”. Consider `COc1ccc(-n2nc(C(F)F)cc2-c2ccc(S(C)=O)cc2)cc1` (centres undefined), for which the Potency entry is “inactive”.

As to `O=C(O)c1cc(Cl)cc(Cl)c1O`, the Potency entry is “inactive”. With `C=CC(=O)NC(C)C`, the Potency entry is “inactive”. The same measure for `CC(=O)OCCC(C)CC(C)(C)C` (centres undefined): “inactive”; for `CCCCOC(=O)CCCCC(=O)OCCCC`: “inactive”; for `CCCCC(CC)COS(=O)(=O)O` (centres undefined): “inactive”. Consider `COC(C)(C)OC`, for which the Potency result is “inactive”. `COc1ccc(C2C(=O)c3ccccc3C2=O)cc1`: the Potency result is “inactive”.

Take `Cc1ccc(S(=O)(=O)NC(=O)NC2CCCCC2)cc1`: the Potency entry is “inactive”. For the compound `CC1=CC[C@@]23C[C@@H]1C(C)(C)[C@@H]2CC[C@H]3C`, the Potency result was “inactive”. Regarding `CCCCCCC(O)CCOC(C)=O` (centres undefined), the Potency result was “inactive”. On to `CC(=O)C(=O)CC(C)C`, for which the Potency entry was “inactive”. On to `O=C(O)CCS`, for which the Potency entry is “inactive”. Take `CC(=O)c1ccc[nH]1`: the Potency result was “inactive”. Take `CC(C)(O)CCc1ccccc1`: the Potency result is “inactive”. The same measure for `COc1ccc(C)cc1`: “inactive”; for `CCN(CC)C(=O)N1CCN(C)CC1`: “inactive”.
